In experiment [1] the target is MAP/microtubule affinity-regulating kinase 3 (Homo sapiens) (UniProt P27448). To be noted: at 1 µM.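 Further: reported values are averaged percent inhibition of MARK3.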
Experiment [2] has as its target T1, MAP/microtubule affinity-regulating kinase 4 (Homo sapiens) (UniProt Q96L34).
T1 sequence (whole entry): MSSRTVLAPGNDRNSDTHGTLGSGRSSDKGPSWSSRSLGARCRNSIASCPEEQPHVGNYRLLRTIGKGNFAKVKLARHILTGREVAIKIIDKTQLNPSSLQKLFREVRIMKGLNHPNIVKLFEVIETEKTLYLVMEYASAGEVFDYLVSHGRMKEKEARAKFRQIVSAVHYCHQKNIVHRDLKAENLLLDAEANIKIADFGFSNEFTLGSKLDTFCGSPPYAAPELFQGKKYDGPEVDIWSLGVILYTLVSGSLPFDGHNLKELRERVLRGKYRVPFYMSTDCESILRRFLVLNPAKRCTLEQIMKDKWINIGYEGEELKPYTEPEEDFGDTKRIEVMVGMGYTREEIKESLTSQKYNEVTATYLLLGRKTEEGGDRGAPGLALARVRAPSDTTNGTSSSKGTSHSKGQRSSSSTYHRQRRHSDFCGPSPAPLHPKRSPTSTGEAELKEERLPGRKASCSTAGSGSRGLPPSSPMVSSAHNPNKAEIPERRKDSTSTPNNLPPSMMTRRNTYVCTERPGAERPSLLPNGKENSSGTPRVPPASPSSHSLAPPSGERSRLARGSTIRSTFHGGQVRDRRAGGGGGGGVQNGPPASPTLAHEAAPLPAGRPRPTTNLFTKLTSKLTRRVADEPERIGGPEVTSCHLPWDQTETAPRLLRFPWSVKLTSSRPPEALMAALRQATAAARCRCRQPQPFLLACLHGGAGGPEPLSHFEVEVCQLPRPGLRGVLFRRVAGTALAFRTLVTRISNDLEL
To be noted: at 0.1 µM.

Experiment [3] has as its target T1, MAP/microtubule affinity-regulating kinase 4 (Homo sapiens). The note with it: at 1 µM.
Experiment [4] deals with Maternal embryonic leucine zipper kinase (Homo sapiens) (UniProt Q14680). To be noted: at 0.1 µM.
Experiment [5] has the same target. The note with it: at 1 µM.
Experiment [6] addresses MAP kinase-interacting serine/threonine-protein kinase 1 (Homo sapiens) (UniProt Q9BUB5). To be noted: at 0.1 µM.
Experiment [7] shares this target. To be noted: at 1 µM.
For experiment [8], the target named is MAP kinase-interacting serine/threonine-protein kinase 2 (Homo sapiens) (UniProt Q9HBH9). To be noted: at 0.1 µM.
MAP kinase-interacting serine/threonine-protein kinase 2 (Homo sapiens), sequence (Q9HBH9 whole entry, looked up): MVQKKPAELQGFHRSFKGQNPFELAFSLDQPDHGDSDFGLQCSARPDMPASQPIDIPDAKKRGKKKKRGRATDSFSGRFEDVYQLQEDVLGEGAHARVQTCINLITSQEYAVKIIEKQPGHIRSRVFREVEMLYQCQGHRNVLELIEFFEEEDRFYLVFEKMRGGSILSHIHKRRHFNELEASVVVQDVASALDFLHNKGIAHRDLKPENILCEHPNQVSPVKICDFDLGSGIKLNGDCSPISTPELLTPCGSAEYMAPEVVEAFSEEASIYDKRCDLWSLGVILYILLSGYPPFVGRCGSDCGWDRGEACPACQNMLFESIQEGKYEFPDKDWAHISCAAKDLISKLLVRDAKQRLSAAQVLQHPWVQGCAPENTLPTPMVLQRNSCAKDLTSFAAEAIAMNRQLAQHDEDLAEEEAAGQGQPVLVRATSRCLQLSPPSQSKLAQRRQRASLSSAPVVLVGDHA
Experiment [9] has the same target. The note with it: at 1 µM.
For experiment [10], the target named is Serine/threonine-protein kinase MARK2 (Homo sapiens) (UniProt Q7KZI7). The note with it: at 0.1 µM.
Serine/threonine-protein kinase MARK2 (Homo sapiens), sequence (Q7KZI7 whole entry): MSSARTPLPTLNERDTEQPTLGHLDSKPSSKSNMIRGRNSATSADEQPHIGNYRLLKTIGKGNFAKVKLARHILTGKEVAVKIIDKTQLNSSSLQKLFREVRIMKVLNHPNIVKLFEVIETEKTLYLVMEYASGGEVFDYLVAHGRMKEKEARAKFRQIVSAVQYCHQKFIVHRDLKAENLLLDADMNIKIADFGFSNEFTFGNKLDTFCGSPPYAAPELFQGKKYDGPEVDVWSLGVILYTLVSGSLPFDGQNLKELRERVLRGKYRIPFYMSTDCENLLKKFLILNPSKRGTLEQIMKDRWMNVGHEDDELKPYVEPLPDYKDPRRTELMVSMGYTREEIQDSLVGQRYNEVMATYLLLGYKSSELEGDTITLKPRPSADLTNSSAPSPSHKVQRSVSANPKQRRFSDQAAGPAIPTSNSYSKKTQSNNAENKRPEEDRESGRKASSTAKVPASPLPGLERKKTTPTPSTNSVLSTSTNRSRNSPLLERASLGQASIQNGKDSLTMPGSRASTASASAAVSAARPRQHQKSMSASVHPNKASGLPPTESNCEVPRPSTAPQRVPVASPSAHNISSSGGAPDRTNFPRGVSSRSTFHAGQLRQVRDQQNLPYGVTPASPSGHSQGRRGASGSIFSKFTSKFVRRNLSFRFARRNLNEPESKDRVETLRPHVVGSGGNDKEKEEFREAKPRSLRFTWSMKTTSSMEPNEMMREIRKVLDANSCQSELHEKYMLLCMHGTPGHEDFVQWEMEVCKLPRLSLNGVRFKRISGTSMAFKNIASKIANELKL
The target is the same in experiment [11]. The note with it: at 1 µM.
Experiment [12] has as its target PAS domain-containing serine/threonine-protein kinase (Homo sapiens) (UniProt Q96RG2). The note with it: at 0.1 µM.
For experiment [13] the target is unchanged. To be noted: at 1 µM.
Experiment [14] has as its target Phosphorylase b kinase gamma catalytic chain, skeletal muscle/heart isoform (Homo sapiens) (UniProt Q16816). To be noted: at 0.1 µM.
For experiment [15] the target is unchanged. The note with it: at 1 µM.
Experiment [16] addresses T2, Phosphorylase b kinase gamma catalytic chain, liver/testis isoform (Homo sapiens) (UniProt P15735).
T2 sequence (whole entry): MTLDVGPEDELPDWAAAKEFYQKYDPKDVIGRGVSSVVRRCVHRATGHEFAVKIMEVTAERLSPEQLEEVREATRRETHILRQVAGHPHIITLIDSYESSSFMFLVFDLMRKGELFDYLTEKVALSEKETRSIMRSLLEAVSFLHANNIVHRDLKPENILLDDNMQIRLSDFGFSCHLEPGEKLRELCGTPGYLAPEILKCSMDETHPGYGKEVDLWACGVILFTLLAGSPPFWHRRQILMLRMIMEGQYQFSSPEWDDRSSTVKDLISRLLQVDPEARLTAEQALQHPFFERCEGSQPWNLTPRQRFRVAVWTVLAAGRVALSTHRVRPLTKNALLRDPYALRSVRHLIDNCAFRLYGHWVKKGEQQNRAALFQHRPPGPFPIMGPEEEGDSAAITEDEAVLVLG
To be noted: at 0.1 µM.

Experiment [17] deals with T2, Phosphorylase b kinase gamma catalytic chain, liver/testis isoform (Homo sapiens). The note with it: at 1 µM.
Experiment [18] has as its target Serine/threonine-protein kinase pim-1 (Homo sapiens) (UniProt P11309). To be noted: at 0.1 µM.
Experiment [19] shares this target. The note with it: at 1 µM.
Experiment [20] addresses Serine/threonine-protein kinase pim-2 (Homo sapiens) (UniProt Q9P1W9). To be noted: at 0.1 µM.

This is an account of results in ChEMBL document CHEMBL1961873, “Compounds: GSK PKIS; Assays: Nanosyn kinase panel” (2012).

PAS domain-containing serine/threonine-protein kinase (Homo sapiens), sequence (Q96RG2 whole entry, the tested form may be a part): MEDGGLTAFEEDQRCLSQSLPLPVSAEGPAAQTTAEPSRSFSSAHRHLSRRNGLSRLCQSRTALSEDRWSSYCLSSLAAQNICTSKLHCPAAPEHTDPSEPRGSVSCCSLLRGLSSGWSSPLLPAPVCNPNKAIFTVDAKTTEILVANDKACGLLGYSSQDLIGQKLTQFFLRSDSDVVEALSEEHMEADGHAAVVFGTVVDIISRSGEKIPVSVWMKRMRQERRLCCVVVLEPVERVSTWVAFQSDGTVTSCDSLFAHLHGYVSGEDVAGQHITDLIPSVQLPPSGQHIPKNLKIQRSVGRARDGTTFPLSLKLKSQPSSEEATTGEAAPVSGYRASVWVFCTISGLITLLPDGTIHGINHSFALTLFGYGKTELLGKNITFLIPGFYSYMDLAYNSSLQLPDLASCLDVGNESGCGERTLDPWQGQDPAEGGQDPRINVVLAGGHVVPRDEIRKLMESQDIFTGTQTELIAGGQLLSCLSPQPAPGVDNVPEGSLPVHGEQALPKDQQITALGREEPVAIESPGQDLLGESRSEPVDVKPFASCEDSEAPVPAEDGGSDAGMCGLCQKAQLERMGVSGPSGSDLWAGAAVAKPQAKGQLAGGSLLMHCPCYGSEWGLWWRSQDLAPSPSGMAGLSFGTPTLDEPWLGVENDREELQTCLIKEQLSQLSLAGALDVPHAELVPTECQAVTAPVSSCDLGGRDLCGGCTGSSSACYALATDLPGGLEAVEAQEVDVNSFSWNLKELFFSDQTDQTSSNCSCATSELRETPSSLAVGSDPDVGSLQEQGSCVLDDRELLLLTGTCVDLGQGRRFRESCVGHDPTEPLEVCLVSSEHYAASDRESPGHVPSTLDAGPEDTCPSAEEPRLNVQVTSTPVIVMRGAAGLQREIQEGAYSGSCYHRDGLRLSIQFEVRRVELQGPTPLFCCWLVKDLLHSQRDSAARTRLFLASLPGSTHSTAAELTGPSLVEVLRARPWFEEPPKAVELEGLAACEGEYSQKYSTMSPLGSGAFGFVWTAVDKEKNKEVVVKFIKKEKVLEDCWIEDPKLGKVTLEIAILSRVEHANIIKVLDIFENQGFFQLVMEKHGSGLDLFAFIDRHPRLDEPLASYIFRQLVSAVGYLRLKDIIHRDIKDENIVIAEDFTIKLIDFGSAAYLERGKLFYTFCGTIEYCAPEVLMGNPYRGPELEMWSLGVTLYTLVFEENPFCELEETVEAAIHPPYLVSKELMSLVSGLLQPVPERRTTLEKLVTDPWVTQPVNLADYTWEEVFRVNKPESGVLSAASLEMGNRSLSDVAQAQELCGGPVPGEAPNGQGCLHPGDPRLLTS
MAP/microtubule affinity-regulating kinase 3 (Homo sapiens), sequence (P27448 whole entry, looked up): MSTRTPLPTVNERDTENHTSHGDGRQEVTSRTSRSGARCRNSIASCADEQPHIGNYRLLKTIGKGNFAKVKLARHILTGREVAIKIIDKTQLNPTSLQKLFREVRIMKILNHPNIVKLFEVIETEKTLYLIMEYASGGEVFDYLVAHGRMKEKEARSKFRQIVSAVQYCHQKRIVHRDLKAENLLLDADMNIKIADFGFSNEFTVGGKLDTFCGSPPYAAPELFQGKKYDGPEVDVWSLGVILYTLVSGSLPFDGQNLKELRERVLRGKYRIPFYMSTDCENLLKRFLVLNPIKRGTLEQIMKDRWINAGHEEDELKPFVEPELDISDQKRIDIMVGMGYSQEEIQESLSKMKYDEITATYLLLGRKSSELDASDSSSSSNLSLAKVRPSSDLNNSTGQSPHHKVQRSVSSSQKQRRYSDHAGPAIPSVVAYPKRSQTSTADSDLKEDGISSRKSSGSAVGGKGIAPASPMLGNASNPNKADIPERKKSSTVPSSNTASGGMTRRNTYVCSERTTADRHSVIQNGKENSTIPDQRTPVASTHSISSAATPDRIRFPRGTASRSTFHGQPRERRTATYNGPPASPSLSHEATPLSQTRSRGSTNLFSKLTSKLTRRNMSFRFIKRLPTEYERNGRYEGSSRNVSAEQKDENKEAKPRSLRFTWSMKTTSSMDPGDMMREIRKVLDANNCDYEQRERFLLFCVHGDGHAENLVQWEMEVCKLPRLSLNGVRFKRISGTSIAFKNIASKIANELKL
Serine/threonine-protein kinase pim-2 (Homo sapiens), sequence (Q9P1W9 whole entry, looked up): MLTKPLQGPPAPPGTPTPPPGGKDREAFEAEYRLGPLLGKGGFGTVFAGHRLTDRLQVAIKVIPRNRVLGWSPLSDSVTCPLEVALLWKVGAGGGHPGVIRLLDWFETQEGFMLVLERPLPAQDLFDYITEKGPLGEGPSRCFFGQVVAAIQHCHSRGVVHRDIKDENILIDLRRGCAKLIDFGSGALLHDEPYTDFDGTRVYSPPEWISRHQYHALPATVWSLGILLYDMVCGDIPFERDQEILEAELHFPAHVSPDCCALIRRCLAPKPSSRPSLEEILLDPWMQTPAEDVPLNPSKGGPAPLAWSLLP
MAP kinase-interacting serine/threonine-protein kinase 1 (Homo sapiens), sequence (Q9BUB5 whole entry, looked up): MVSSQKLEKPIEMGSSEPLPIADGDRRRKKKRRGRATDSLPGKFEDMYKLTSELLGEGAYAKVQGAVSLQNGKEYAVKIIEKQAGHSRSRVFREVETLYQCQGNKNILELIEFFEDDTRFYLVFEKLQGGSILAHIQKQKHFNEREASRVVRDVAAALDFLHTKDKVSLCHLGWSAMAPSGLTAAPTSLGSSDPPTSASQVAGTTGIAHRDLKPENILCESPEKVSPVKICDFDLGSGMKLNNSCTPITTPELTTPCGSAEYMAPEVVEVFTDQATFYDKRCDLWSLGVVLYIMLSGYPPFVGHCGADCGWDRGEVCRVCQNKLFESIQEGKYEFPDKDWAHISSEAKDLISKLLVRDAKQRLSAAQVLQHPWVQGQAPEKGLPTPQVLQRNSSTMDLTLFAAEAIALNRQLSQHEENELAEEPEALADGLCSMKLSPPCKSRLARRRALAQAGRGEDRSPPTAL
Serine/threonine-protein kinase pim-1 (Homo sapiens), sequence (P11309 whole entry, looked up): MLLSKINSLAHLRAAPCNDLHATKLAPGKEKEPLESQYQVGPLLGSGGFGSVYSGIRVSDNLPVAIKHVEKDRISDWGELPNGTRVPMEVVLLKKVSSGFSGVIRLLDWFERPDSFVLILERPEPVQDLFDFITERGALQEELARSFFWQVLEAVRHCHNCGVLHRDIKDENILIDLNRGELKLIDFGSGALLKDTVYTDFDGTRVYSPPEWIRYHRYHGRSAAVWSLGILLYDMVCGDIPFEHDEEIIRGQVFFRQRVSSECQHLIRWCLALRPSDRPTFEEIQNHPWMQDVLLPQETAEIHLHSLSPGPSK
Phosphorylase b kinase gamma catalytic chain, skeletal muscle/heart isoform (Homo sapiens), sequence (Q16816 whole entry, looked up, canonical isoform): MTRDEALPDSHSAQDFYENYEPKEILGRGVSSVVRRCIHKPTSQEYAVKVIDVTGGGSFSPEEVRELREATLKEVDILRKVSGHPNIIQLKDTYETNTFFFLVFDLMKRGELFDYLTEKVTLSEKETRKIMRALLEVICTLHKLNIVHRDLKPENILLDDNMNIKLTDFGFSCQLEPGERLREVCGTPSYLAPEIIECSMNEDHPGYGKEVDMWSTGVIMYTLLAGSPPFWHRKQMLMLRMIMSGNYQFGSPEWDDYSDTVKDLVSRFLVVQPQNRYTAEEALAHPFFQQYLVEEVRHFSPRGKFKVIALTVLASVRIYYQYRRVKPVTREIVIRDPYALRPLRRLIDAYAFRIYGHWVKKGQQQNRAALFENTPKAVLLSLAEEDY

`CC(=O)Nc1cccc(C#Cc2cncnc2Nc2ccc(OCc3cccc(F)c3)c(Cl)c2)c1`: the inhibition worked out at 4.64% in [1]; 0.9% in [2]; 0.69% in experiment [3]; 1.32% in experiment [4]; 1.11% in [5]; 2.02% in experiment [6]. In addition, the inhibition in [7] was 15.4%; in experiment [8], 1.16%; in experiment [9], 6.2%; in experiment [10], -0.32%; in experiment [11] it was 0.33%; in [12] it was 1.37%. The inhibition in experiment [13] is -0.46%; in experiment [14], 0.65%; in [15], 1.71%; in experiment [16] it was 3.82%; in experiment [17] it was 1.55%; in experiment [18], 1.32%. Moreover, the inhibition in experiment [19] came out at 0.75%; in [20], 0.84%.
With `CN1CCC(n2cnc(-c3ccc(F)cc3)c2-c2ccnc(Nc3ccccc3)n2)CC1`, the inhibition came to 2.89% in [1]; 0.39% in [2]; 0.51% in experiment [3]; 1.63% in experiment [4]; 3.22% in [5]; 1.8% in [6]. Moreover, the inhibition was 11.4% in experiment [7]; 1.79% in [8]; 4.18% in [9]; 0.89% in experiment [10]; -0.33% in experiment [11]; -0.38% in experiment [12]. In addition, the inhibition is 2.19% in experiment [13]; 3.44% in [14]; 4.79% in experiment [15]; 3.49% in experiment [16]; 2.68% in [17]; 0.38% in experiment [18]. The inhibition in [19] was 2.62%; in experiment [20] it was -0.56%.
Regarding `CC(=O)NCc1cccc(C#Cc2cncnc2Nc2ccc(OCc3cccc(F)c3)c(Cl)c2)c1`, the inhibition in experiment [1] was found to be 1.66%; in experiment [2], 2.33%; in [3], 3.13%; in [4] it was 0.79%; in [5], 2.93%; in experiment [6], 3.79%. Moreover, the inhibition in [7] was 32.1%; in experiment [8] it was 2.64%; in experiment [9], 11.8%; in experiment [10] it was 0.37%; in experiment [11], 1.33%; in [12], -0.91%. In addition, the inhibition in [13] is -1.6%; in experiment [14], 3.33%; in experiment [15], 5.96%; in experiment [16], -0.18%; in experiment [17], -1.04%; in experiment [18] it was 1.13%. Also, the inhibition in experiment [19] was determined as 0.22%; in experiment [20], 0.41%.
As to `COC(=O)Nc1nc2ccc(S(=O)(=O)c3ccc(NC(=O)Nc4cc(C(F)(F)F)ccc4F)cc3)cc2[nH]1`, the inhibition in experiment [1] came out at 0.83%; in experiment [2], 1.2%; in experiment [3] it was 1.06%; in experiment [4] it was 1.64%; in [5], 4.33%; in experiment [6] it was 1.27%. Further, the inhibition in experiment [7] is 1.87%; in experiment [8], 1%; in experiment [9], 0.01%; in experiment [10] it was -2.72%; in [11], 1.75%; in [12] it was 0.31%. Also, the inhibition is -0.77% in experiment [13]; 1.75% in [14]; 1.03% in experiment [15]; 2.73% in experiment [16]; 0.31% in [17]; 0.78% in experiment [18]. Moreover, the figures for the inhibition in [19] and in experiment [20] were 1.71% and -0.06%, respectively.
For the compound `FC(F)(F)c1cccc(-c2nn3ncccc3c2-c2ccnc(Nc3ccc4c(c3)OCCO4)n2)c1`, the inhibition in experiment [1] is 3.45%; in [2] it was 0.66%; in [3], 1.99%; in [4], 1.43%; in [5], 4.99%; in [6], 1.74%. Besides, the inhibition is 3.33% in [7]; 0.83% in experiment [8]; 1.61% in [9]; -1.11% in [10]; 1.86% in [11]; 0.04% in experiment [12]. The inhibition in experiment [13] is -1.92%; in [14], -0.01%; in experiment [15], 2.06%; in experiment [16] it was 1.75%; in experiment [17], 0.4%; in experiment [18], 0.41%. Also, the inhibition was 0.7% in experiment [19] and -0.06% in [20].
In the case of `CN(C)CCOc1ccc(-c2nc(-c3ccncc3)c(-c3ccc4c(c3)CC/C4=N\O)[nH]2)cc1`, the inhibition turned out to be 4.44% in experiment [1]; 0.44% in experiment [2]; 2.12% in [3]; 1.61% in [4]; 3.61% in experiment [5]; 1.3% in experiment [6]. The inhibition is 7.41% in experiment [7]; 1.42% in [8]; 5.3% in experiment [9]; 1.34% in experiment [10]; 0.92% in [11]; -0.26% in experiment [12]. Further, the inhibition came to 0.36% in experiment [13]; 1.18% in experiment [14]; 7.7% in experiment [15]; 3.65% in [16]; 5.28% in [17]; 1.13% in experiment [18]. In addition, the values for the inhibition in [19] and in [20] were 1.48% and -0.23%, respectively.

As a reminder, the inhibition is the drop in the measured response relative to a control, in per cent.
